Laboratory results published in PubChem BioAssay (NCI).
This is part of a sample that, as a whole, favours compounds with a hit. Of some 83,000 tested, about 20% had one in any assay.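 The endpoint reported here, percent growth, reads 100 for growth as untreated, 0 for no net growth and -100 for all cells dead.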 The source made the active and inactive calls. The calls were made as follows: active = growth percent below 10; inactive = the rest.

Key:
Experiment in all cases: NCI-60 one-dose screen, 48 h (100 = growth as untreated, 0 = no growth, -100 = all killed)
Conditions in all cases: 10 µM unless noted
[1] = system: HCT-15 colon
[2] = system: HT29 colon
[3] = system: SNB-75 CNS
[4] = system: SNB-19 CNS
[5] = system: U251 CNS
[6] = system: PC-3 prostate
[7] = system: SK-MEL-5 melanoma
[8] = system: UACC-62 melanoma
[9] = system: LOX IMVI melanoma
[10] = system: SK-MEL-28 melanoma
[11] = system: SK-MEL-2 melanoma
[12] = system: EKVX NSCLC
[13] = system: SN12C renal
[14] = system: UO-31 renal
[15] = system: TK-10 renal
[16] = system: ACHN renal
[17] = system: CAKI-1 renal
[18] = system: A498 renal
[19] = system: CCRF-CEM leukemia
[20] = system: MOLT-4 leukemia

Measured: growth

Nc1nn2c(-c3cc4cc(Br)ccc4oc3=O)ccnc2c1N=Nc1ccc(Br)cc1
active: [3] 7.89% | [4] -1.72% | [5] 6.85% | [13] -23.6% | [14] 0.343% | [17] 3.98% | [18] -4.21%
inactive: [1] 31.8% | [2] 28.8% | [6] 47.7% | [7] 22.7% | [8] 48.9% | [9] 18% | [10] 20.5% | [11] 60% | [12] 25.9% | [15] 23.4% | [16] 10.7% | [19] 96.6% | [20] 83.1%

COc1ccc(NC2=C(I)C(=O)C(C)=C(C)C2=O)cc1
inactive: [1] 64.3% | [2] 101% | [3] 86.3% | [4] 81.2% | [5] 25.9% | [6] 10.2% | [8] 33.3% | [10] 52.6% | [11] 56.9% | [12] 25% | [13] 17% | [14] 46.1% | [15] 155% | [16] 30.4% | [17] 29.1% | [18] 113%
active: [7] -44.6% | [9] 2.42% | [19] -11.1% | [20] -6.32%

Nc1nc2cc(-c3ccc4ncnc(NCc5ccccc5)c4c3)ccc2o1
inactive: [1] 14.1% | [2] 37.2% | [4] 23% | [6] 25.2% | [8] 77.1% | [10] 10.7% | [11] 42.2% | [18] 41.6% | [19] 29.6%
active: [3] -83.9% | [5] 9.55% | [7] 0.196% | [9] -86.1% | [12] 0.598% | [13] -33.7% | [14] -73.4% | [15] -28.5% | [16] -62.4% | [17] -24.9% | [20] -20.1%

COC(=O)c1ccc(-c2c(-c3ccccc3)c(F)c3oc(C(=O)OC)c(N)c3c2-c2ccccc2)cc1
inactive: [1] 77% | [2] 102% | [3] 95.7% | [4] 80.2% | [5] 82.2% | [6] 92.1% | [7] 99.4% | [8] 82.8% | [9] 81.6% | [10] 98.9% | [11] 99.6% | [12] 90.4% | [13] 98.1% | [14] 88.6% | [15] 114% | [16] 102% | [17] 81.1% | [18] 99% | [19] 95% | [20] 66.5%

CC(C)CN1C(=O)/C(=C\C(=O)c2cc3ccccc3oc2=O)c2ccccc21
inactive: [1] 45.3% | [2] 114% | [3] 82.6% | [4] 100% | [5] 106% | [6] 96.6% | [7] 97% | [8] 83.2% | [9] 85.7% | [10] 90.1% | [11] 101% | [12] 94.7% | [13] 89.9% | [14] 52.1% | [15] 98.2% | [16] 30.6% | [17] 81.2% | [18] 149% | [19] 37.2% | [20] 40%

Cn1cc(-c2cc3nc(-c4cn(C)c5ncc(Br)cc45)cc(N)n3n2)c2cc(F)ccc21
active: [1] 8.7% | [2] -28.5% | [5] -26.1% | [8] -7.29% | [9] -69.7% | [16] -7.44% | [17] -3.51% | [19] 5.26%
inactive: [3] 24.9% | [4] 58.3% | [6] 19.2% | [7] 40.4% | [10] 22.6% | [11] 88.8% | [12] 49% | [13] 26.4% | [14] 20.3% | [15] 16% | [18] 125% | [20] 17.4%

O=C(NN1C(=O)/C(=C/C=C/c2ccc([N+](=O)[O-])o2)SC1=S)c1ccc(O)cc1
inactive: [18] 14.6%
active: [1] -73% | [2] -67.7% | [3] -65.1% | [4] -100% | [5] -91.4% | [6] -67.2% | [7] -100% | [8] -99.3% | [9] -84.8% | [10] -100% | [11] -89.4% | [12] -98.1% | [13] -97.5% | [14] -92.7% | [15] -99.3% | [16] -100% | [17] -100% | [19] -24% | [20] -40.7%

Nc1ccc(-c2ccc3ncnc(N4CCc5cc(F)c(Cl)cc54)c3c2)cn1
active: [3] -4.49% | [12] -29.2% | [14] 3.05% | [15] -7.15% | [16] 8.96% | [17] 5.25% | [18] -13.2% | [20] 1.81%
inactive: [1] 24.8% | [2] 25.9% | [4] 39.3% | [5] 43.8% | [6] 19% | [7] 16.6% | [8] 15% | [9] 18.7% | [10] 41.4% | [11] 29% | [13] 19.2% | [19] 10.6%

Clc1ccc(CNc2nc(SCCN3CCOCC3)nc3c2cnn3CC(Cl)c2ccc(Br)cc2)cc1 (stereo not given)
active: [1] 1.95% | [2] -51.5% | [20] -22.7%
inactive: [3] 76.2% | [4] 50.4% | [5] 38.3% | [6] 34.3% | [7] 42.3% | [8] 57.5% | [9] 30.9% | [10] 56.2% | [11] 33.6% | [12] 31.8% | [13] 42.7% | [14] 28.5% | [15] 68.7% | [16] 23.5% | [17] 45% | [18] 106% | [19] 19.7%

COc1ccc(N=Nc2c(N)nn3c(N)c(C#N)c(-c4ccc(C)cc4)nc23)cc1
active: [19] 8.68% | [20] 5.8%
inactive: [1] 47.8% | [2] 66.1% | [3] 22.9% | [4] 89.5% | [5] 74.4% | [6] 36.8% | [7] 55.4% | [8] 78.5% | [9] 50.1% | [10] 91.1% | [11] 91% | [12] 36.3% | [13] 57.7% | [14] 61.1% | [15] 101% | [16] 56.8% | [17] 17.4% | [18] 128%

Cc1nn(-c2ccccc2)c2nc(C)n(CC(=O)N/N=C/c3ccccc3O)c(=O)c12
inactive: [1] 26.7% | [2] 41.2% | [3] 76.1% | [4] 36.5% | [5] 28.7% | [6] 46.8% | [10] 37.9% | [11] 38.1% | [12] 13% | [13] 30% | [14] 13.2% | [15] 32.8% | [16] 14.6% | [17] 22.6% | [18] 97% | [19] 25.7% | [20] 22.8%
active: [7] -2.79% | [8] 3.15% | [9] 4.1%

Cc1ccc(S(=O)(=O)N(CCn2ccnc2[N+](=O)[O-])CCn2ccnc2[N+](=O)[O-])cc1
inactive: [1] 103% | [2] 112% | [3] 96% | [4] 101% | [5] 102% | [6] 94.9% | [7] 99.3% | [8] 94% | [9] 102% | [10] 106% | [11] 105% | [12] 95.5% | [13] 105% | [14] 76.4% | [15] 98.4% | [16] 101% | [17] 89.2% | [18] 112% | [19] 100% | [20] 99.8%

COc1ccc(-c2cc(C(=O)OCc3ccc(Br)cc3)nn2-c2ccc(S(C)(=O)=O)cc2)cc1OC
inactive: [1] 73.3% | [2] 87.3% | [3] 60.5% | [4] 84.6% | [5] 86.1% | [6] 72.1% | [7] 77.5% | [8] 72.6% | [9] 75.3% | [10] 102% | [11] 95% | [12] 76.1% | [13] 78.3% | [14] 42.4% | [15] 75.5% | [16] 85.1% | [17] 83.5% | [18] 70.3% | [19] 84.2% | [20] 64.5%

Cc1nn(-c2ccccc2)c2nc(C)n(C(=O)N/N=C/c3ccccc3)c(=O)c12
inactive: [1] 107% | [2] 106% | [3] 62.3% | [4] 87% | [5] 95.5% | [6] 92.7% | [7] 103% | [8] 92.6% | [9] 96.8% | [10] 105% | [11] 105% | [12] 94.4% | [13] 97.9% | [14] 74.1% | [15] 123% | [16] 94.9% | [17] 76.9% | [18] 112% | [19] 96.3% | [20] 102%

CC1CCc2c(sc3nc(SCC(=O)c4cccc([N+](=O)[O-])c4)n(-c4ccccc4)c(=O)c23)C1 (stereo not given)
inactive: [1] 73.6% | [2] 67.9% | [3] 85.8% | [4] 59% | [5] 17.6% | [6] 82.1% | [7] 82.6% | [8] 91.9% | [9] 53.7% | [10] 101% | [11] 94.6% | [12] 88% | [13] 57.1% | [14] 91.5% | [15] 72.3% | [16] 31.3% | [17] 12.4% | [18] 115% | [19] 61.8% | [20] 60.2%
